{
  "source": "PubChem BioAssay (NCI)",
  "note": "Compounds without any hit were thinned out: in the full panel of roughly 79,000, 15% have a hit. Unmarked numbers belong to inactive results. Calls of active or inactive are those of the source. Cut-off read from the data, not from the text of the source: active = growth inhibition above about 70%; inactive = the rest.",
  "data": [
    {"assay": "NCI Yeast Anticancer Drug Screen. Data for the bub3 strain (AID 167)", "conditions": "S. cerevisiae bub3 mutant strain, at 50.0 µM, hits give high values", "summary_of_the_method": "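Part of a panel of yeast mutants defective in DNA damage repair or cell cycle regulation. Each strain is grown with compound, and inhibition is calculated relative to solvent-treated cultures.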", "values": [
      {"smiles": "CCc1cc2c(ccc3ccccc32)c2c1CCC2", "growth inhibition": "5.3%"},
      {"smiles": "CCCCN(CCCC)CC(O)c1cc(-c2cc(C(O)CN(CCCC)CCCC)c3ccccc3n2)nc2ccccc12", "note": "(stereo not given)", "growth inhibition": "5.3%"},
      {"smiles": "N#Cc1[nH]nc2nc[nH]c(=O)c12", "growth inhibition": "3.9%"},
      {"smiles": "CC(=O)CC(=O)NCCCN1CCCCCC1", "growth inhibition": "-11.2%"},
      {"smiles": "O=C(NNC(=O)OCc1ccccc1)OCc1ccccc1", "growth inhibition": "11.5%"},
      {"smiles": "CC1(C(=O)N2c3ccccc3C=CC2C#N)CC2C=CC1C2", "note": "(stereo not given)", "growth inhibition": "-2.4%"},
      {"smiles": "COC(=O)C1C2C=CC(C2)C1C(=O)OC", "note": "(stereo not given)", "growth inhibition": "-7.95%"},
      {"smiles": "COC(=O)CCCCCCCCC(C)C(C)=O", "note": "(stereo not given)", "growth inhibition": "-45.3%"},
      {"smiles": "Clc1c(Cl)c(Cl)c(CSCc2c(Cl)c(Cl)c(Cl)c(Cl)c2Cl)c(Cl)c1Cl", "growth inhibition": "2.1%"},
      {"smiles": "Fc1ccc(-c2nnc(-c3ccc4ccccc4c3)o2)cc1", "growth inhibition": "35.8%"},
      {"smiles": "CC1CCC2(OC1)OC1CC3C4CCC5CC(O)CCC5(C)C4CC(=O)OC3(C)C1C2C", "note": "(stereo not given)", "growth inhibition": "-25%"},
      {"smiles": "C=C(/C=C/CCCC)NC(=O)OCc1ccccc1", "growth inhibition": "1.25%"},
      {"smiles": "CC(NC(=O)C(N)CC(=O)O)NC(=O)C1CCC1", "note": "(stereo not given)", "growth inhibition": "8.6%"},
      {"smiles": "CCOC(=O)c1c(Br)c(-c2ccc([N+](=O)[O-])cc2)c(Br)n1C", "growth inhibition": "-2.1%"},
      {"smiles": "O=C(O)c1ccccn1", "growth inhibition": "-3.85%"},
      {"smiles": "CC(=O)/C(=N/O)C(C)C", "growth inhibition": "-0.45%"},
      {"smiles": "O=C([O-])[C+](C=Cc1cccc2ccccc12)C(=O)O", "growth inhibition": "3.35%"},
      {"smiles": "Cc1ccc(OC(=O)c2ccc([N+](=O)[O-])cc2)cc1C(C)C", "growth inhibition": "-10.1%"},
      {"smiles": "Cc1nc(N)c(N=O)c(=O)[nH]1", "growth inhibition": "10.9%"},
      {"smiles": "CC(=O)C1(SCCO)CCC2C3CCC4=CC(=O)CCC4(C)C3CCC21C", "note": "(stereo not given)", "growth inhibition": "41.1%"},
      {"smiles": "COc1csn[n+]1-c1ccc(C)cc1", "growth inhibition": "14.8%"},
      {"smiles": "CCN(CC)C(=O)c1ccccc1", "growth inhibition": "-24.6%"},
      {"smiles": "CC(=O)N[C@@H]1CCC[C@H](NC(C)=O)C1", "growth inhibition": "12.7%"},
      {"smiles": "C[CH2][Ge]([CH2]C)([CH2]C)[O]C(=O)CCC(=O)[O][Ge]([CH2]C)([CH2]C)[CH2]C", "growth inhibition": "-0.45%"},
      {"smiles": "COc1cc(S(=O)(=O)O)ccc1N=N/C(=N\\Nc1ccc(S(=O)(=O)O)cc1OC)C(N)=O", "growth inhibition": "-1.95%"},
      {"smiles": "OCc1ccc(F)cc1", "growth inhibition": "-10.8%"},
      {"smiles": "O=c1[nH]c2cc(Cl)c(Cl)cc2c2ccc(Cl)cc12", "growth inhibition": "-15.6%"},
      {"smiles": "NC(=S)n1nc(-c2ccccc2)c(N=Nc2cccc([N+](=O)[O-])c2)c1-c1ccccc1", "growth inhibition": "0.1%"},
      {"smiles": "CC(C)=CCC/C(C)=C/C=O", "growth inhibition": "7.95%"},
      {"smiles": "CC1(C)OC(=O)C=C([O-])O1.CC1(C)OC(=O)C=C([O-])O1.O=c1c(O)c(-c2ccc([O-])cc2[O-])oc2cc(O)cc(O)c12.[Ti+4]", "growth inhibition": "-4.55%"},
      {"smiles": "O=C1C(=O)N(C23CC4CC(CC(C4)C2)C3)C(=S)N1c1ccccc1", "growth inhibition": "-24.7%"},
      {"smiles": "CCOC(=O)N1C=Cc2c(c3ccccc3n2C)N1C(=O)OCC", "growth inhibition": "5.7%"},
      {"smiles": "O=C(O)c1ccc(C(=O)c2ccc(C(=O)c3ccc(C(=O)O)cc3)cc2)cc1", "growth inhibition": "-13%"},
      {"smiles": "O=C(O)c1ccc[n+](Cc2ccccc2)c1", "growth inhibition": "-5.95%"},
      {"smiles": "C=CCOC(=O)CCC(C#N)(C#N)CCC(=O)OCC=C", "growth inhibition": "50.5%"},
      {"smiles": "Cc1ccc(S(=O)(=O)Cc2c(C)cc(C)cc2C)cc1", "growth inhibition": "-10.6%"},
      {"smiles": "NC(=S)N/N=C1\\CCCCC1C(O)(C(F)(F)Cl)C(F)(F)Cl", "note": "(stereo not given)", "growth inhibition": "-11.5%"},
      {"smiles": "CCCCCC1CCN(C(=O)c2ccc(N)cc2)CC1", "growth inhibition": "94.4% (active)"},
      {"smiles": "Cn1c(N)c(N=Cc2ccc(Cl)cc2)c(=O)n(C)c1=O", "growth inhibition": "-7.75%"},
      {"smiles": "O=C1C=CC(=Nc2ccc(OC(=O)c3ccccc3)cc2)C=C1", "growth inhibition": "-3.8%"}
    ]},
    {"assay": "NCI Yeast Anticancer Drug Screen. Data for the mlh1 rad18 strain (AID 175)", "conditions": "S. cerevisiae mlh1 rad18 strain growth inhibition; at 50.0 µM; hits give high values", "summary_of_the_method": "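Inhibition values reflect reduced growth of mutant yeast versus vehicle-treated controls following compound exposure; the mutations affect DNA damage repair.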", "values": [
      {"smiles": "CCc1cc2c(ccc3ccccc32)c2c1CCC2", "growth inhibition": "1.6%"},
      {"smiles": "CCCCN(CCCC)CC(O)c1cc(-c2cc(C(O)CN(CCCC)CCCC)c3ccccc3n2)nc2ccccc12", "note": "(stereo not given)", "growth inhibition": "32.4%"},
      {"smiles": "N#Cc1[nH]nc2nc[nH]c(=O)c12", "growth inhibition": "4.85%"},
      {"smiles": "CC(=O)CC(=O)NCCCN1CCCCCC1", "growth inhibition": "-4.35%"},
      {"smiles": "O=C(NNC(=O)OCc1ccccc1)OCc1ccccc1", "growth inhibition": "18.1%"},
      {"smiles": "CC1(C(=O)N2c3ccccc3C=CC2C#N)CC2C=CC1C2", "note": "(stereo not given)", "growth inhibition": "-15.9%"},
      {"smiles": "COC(=O)C1C2C=CC(C2)C1C(=O)OC", "note": "(stereo not given)", "growth inhibition": "0.1%"},
      {"smiles": "COC(=O)CCCCCCCCC(C)C(C)=O", "note": "(stereo not given)", "growth inhibition": "-32.5%"},
      {"smiles": "Clc1c(Cl)c(Cl)c(CSCc2c(Cl)c(Cl)c(Cl)c(Cl)c2Cl)c(Cl)c1Cl", "growth inhibition": "-13.3%"},
      {"smiles": "Fc1ccc(-c2nnc(-c3ccc4ccccc4c3)o2)cc1", "growth inhibition": "-1.3%"},
      {"smiles": "CC1CCC2(OC1)OC1CC3C4CCC5CC(O)CCC5(C)C4CC(=O)OC3(C)C1C2C", "note": "(stereo not given)", "growth inhibition": "2.2%"},
      {"smiles": "C=C(/C=C/CCCC)NC(=O)OCc1ccccc1", "growth inhibition": "18.9%"},
      {"smiles": "CC(NC(=O)C(N)CC(=O)O)NC(=O)C1CCC1", "note": "(stereo not given)", "growth inhibition": "-35.8%"},
      {"smiles": "CCOC(=O)c1c(Br)c(-c2ccc([N+](=O)[O-])cc2)c(Br)n1C", "growth inhibition": "-5.2%"},
      {"smiles": "O=C(O)c1ccccn1", "growth inhibition": "30%"},
      {"smiles": "CC(=O)/C(=N/O)C(C)C", "growth inhibition": "2.8%"},
      {"smiles": "O=C([O-])[C+](C=Cc1cccc2ccccc12)C(=O)O", "growth inhibition": "31.3%"},
      {"smiles": "Cc1ccc(OC(=O)c2ccc([N+](=O)[O-])cc2)cc1C(C)C", "growth inhibition": "-22%"},
      {"smiles": "Cc1nc(N)c(N=O)c(=O)[nH]1", "growth inhibition": "7.35%"},
      {"smiles": "CC(=O)C1(SCCO)CCC2C3CCC4=CC(=O)CCC4(C)C3CCC21C", "note": "(stereo not given)", "growth inhibition": "77.2% (active)"},
      {"smiles": "COc1csn[n+]1-c1ccc(C)cc1", "growth inhibition": "9.65%"},
      {"smiles": "CCN(CC)C(=O)c1ccccc1", "growth inhibition": "10.3%"},
      {"smiles": "CC(=O)N[C@@H]1CCC[C@H](NC(C)=O)C1", "growth inhibition": "-23.9%"},
      {"smiles": "C[CH2][Ge]([CH2]C)([CH2]C)[O]C(=O)CCC(=O)[O][Ge]([CH2]C)([CH2]C)[CH2]C", "growth inhibition": "14.7%"},
      {"smiles": "COc1cc(S(=O)(=O)O)ccc1N=N/C(=N\\Nc1ccc(S(=O)(=O)O)cc1OC)C(N)=O", "growth inhibition": "7.7%"},
      {"smiles": "OCc1ccc(F)cc1", "growth inhibition": "3.45%"},
      {"smiles": "O=c1[nH]c2cc(Cl)c(Cl)cc2c2ccc(Cl)cc12", "growth inhibition": "-14.1%"},
      {"smiles": "NC(=S)n1nc(-c2ccccc2)c(N=Nc2cccc([N+](=O)[O-])c2)c1-c1ccccc1", "growth inhibition": "10.8%"},
      {"smiles": "CC(C)=CCC/C(C)=C/C=O", "growth inhibition": "8.4%"},
      {"smiles": "CC1(C)OC(=O)C=C([O-])O1.CC1(C)OC(=O)C=C([O-])O1.O=c1c(O)c(-c2ccc([O-])cc2[O-])oc2cc(O)cc(O)c12.[Ti+4]", "growth inhibition": "-16.2%"},
      {"smiles": "O=C1C(=O)N(C23CC4CC(CC(C4)C2)C3)C(=S)N1c1ccccc1", "growth inhibition": "-27.2%"},
      {"smiles": "CCOC(=O)N1C=Cc2c(c3ccccc3n2C)N1C(=O)OCC", "growth inhibition": "-6.95%"},
      {"smiles": "O=C(O)c1ccc(C(=O)c2ccc(C(=O)c3ccc(C(=O)O)cc3)cc2)cc1", "growth inhibition": "-14.8%"},
      {"smiles": "O=C(O)c1ccc[n+](Cc2ccccc2)c1", "growth inhibition": "2.15%"},
      {"smiles": "C=CCOC(=O)CCC(C#N)(C#N)CCC(=O)OCC=C", "growth inhibition": "15.3%"},
      {"smiles": "Cc1ccc(S(=O)(=O)Cc2c(C)cc(C)cc2C)cc1", "growth inhibition": "1.15%"},
      {"smiles": "NC(=S)N/N=C1\\CCCCC1C(O)(C(F)(F)Cl)C(F)(F)Cl", "note": "(stereo not given)", "growth inhibition": "-25.2%"},
      {"smiles": "CCCCCC1CCN(C(=O)c2ccc(N)cc2)CC1", "growth inhibition": "42.7%"},
      {"smiles": "Cn1c(N)c(N=Cc2ccc(Cl)cc2)c(=O)n(C)c1=O", "growth inhibition": "-7.4%"},
      {"smiles": "O=C1C=CC(=Nc2ccc(OC(=O)c3ccccc3)cc2)C=C1", "growth inhibition": "9.35%"}
    ]}
  ]
}
